Assay in all cases: NCI-60 one-dose screen, 48 h (100 = growth as untreated, 0 = no growth, -100 = all killed)
Holding throughout (details): 10 µM

For assay [1], the system named is SK-MEL-2 melanoma.
In assay [2] the test system is EKVX NSCLC.
In assay [3] the test system is UO-31 renal.
Assay [4] relates to TK-10 renal.
In assay [5] the test system is ACHN renal.
The test system of assay [6] is CAKI-1 renal.
Assay [7] concerns A498 renal.
Assay [8] relates to CCRF-CEM leukemia.
Assay [9] concerns MOLT-4 leukemia.
The test system of assay [10] is SN12C renal.

SMILES strings stand for the structures. About 83,000 compounds went through this panel and 20% of them were active in at least one assay; those are over-represented in the sample as a whole.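 Activity criterion: percent growth below 10, measured after cells in 96-well plates were exposed to a single compound concentration for 48 hours.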 Values without a mark were called inactive. Active and inactive are the calls of the source.

As to `COc1ccc(N=Nc2cc(OC)c(OC)c(OC)c2)cc1`, the growth is 74.1% in assay [1]; 77.3% in assay [2]; 58.6% in assay [3]; 84.7% in assay [4]; 80.2% in assay [5]; 70.2% in assay [6]. Further, the figures for the growth in assay [7], in [8] and in assay [9] were 73.5%, 65.6% and 78%, respectively.
Take `CCN(CC)CCOC(=O)c1cc(OCc2ccccc2)c(OCc2ccccc2)c(OCc2ccccc2)c1`: the growth in assay [1] was 78.5%; in assay [2], 47.7%; in [3], 50.7%; in assay [4], 78.3%; in assay [5] it was 71.9%; in assay [6] it was 50.4%. The growth in [7] is 68.8%; in [8], 37%; in [9], 8.5% (active).
Regarding `c1ccc2c(c1)Cc1ccccc1N2CCN1CCCCC1`, the growth in [1] was 97%; in assay [2], 101%; in assay [4] it was 104%; in [5] it was 89.6%; in [6], 90.7%; in assay [7], 107%. Further, the growth was 98.7% in assay [8] and 83.3% in assay [9].
As to `Cc1ccc(N=Nc2ccccc2)cc1`, the growth in assay [1] is 97.6%; in assay [2] it was 94.8%; in assay [3], 94.8%; in assay [4] it was 95.1%; in assay [5], 107%; in [6], 96.4%. For the same compound, the figures for the growth in [7], in assay [8] and in [9] were 104%, 99% and 95.5%, respectively.
`COc1ccccc1/C=N\N/C(N)=N\N=C\c1ccccc1OC`: the growth is 21.4% in assay [1]; 26.1% in assay [2]; 18.4% in [10]; 20.5% in assay [5]; -7% (active) in assay [6]; -66.5% (active) in assay [7]. In addition, the figures for the growth in assay [8] and in assay [9] were -19.6% (active) and 4.77% (active), respectively.
On to `CC(CN(C)C)Oc1ccc(OC(C)CN(C)C)c2c1C(=O)c1ccccc1C2=O` (stereo unspecified), for which the growth in [1] is 41%; in [2] it was 70.7%; in assay [10] it was 33.5%; in assay [4] it was 42.7%; in assay [5], 28%; in assay [8], 28.9%. The growth in assay [9] is 9.9% (active).
On to `COc1cc(-c2nn(-c3ccc(NC(=O)NCCCNC(=O)c4ccccc4)cc3)cc2-c2ccncc2)ccc1Cl`, for which the growth is 18% in assay [1]; 51.4% in [2]; 54.5% in assay [10]; 59.3% in assay [4]; 23.7% in [5]; 14.5% in [8]. In addition, the growth in [9] is 23.5%.
As to `O=[N+]([O-])c1ccc(/C(=C/c2ccccc2)[n+]2ccccc2)cc1`, the growth in assay [1] was 125%; in assay [10] it was 101%; in [3] it was 100%; in assay [4] it was 114%; in [5] it was 107%; in assay [6], 111%. Also, the growth was 101% in [7] and 105% in [9].
With `COc1ccc2c(c1)C(=O)/C(=C/c1ccc([N+](=O)[O-])o1)O2`, the growth is -68.7% (active) in [1]; -30.4% (active) in [10]; -91.9% (active) in assay [3]; -93.1% (active) in assay [4]; -80.9% (active) in assay [5]; -69.8% (active) in assay [6]. The growth is -50.5% (active) in assay [7], 3.49% (active) in assay [8] and -37.2% (active) in assay [9].
On to `CCN(CC)CCCC(C)Nc1c2ccc(Cl)cc2nc2ccc(OC)cc12` (stereo unspecified), for which the growth in assay [1] was 57.6%; in assay [2], 49%; in [10] it was 33.2%; in assay [4], 23.9%; in assay [5], 14.2%; in [7], 74%. For the same compound, the growth in assay [8] is 39.4%; in assay [9], 15.5%.
On to `COc1cccc(N=Nc2cccc(OC)c2)c1`, for which the growth in assay [1] was 94.4%; in assay [2], 83.5%; in [3] it was 88.2%; in [4], 95.9%; in [5], 93%; in assay [6] it was 94.2%. The growth is 86.4% in [7], 90.8% in assay [8] and 79.5% in assay [9].
With `CCCCC1(O)CCCCC1`, the growth in assay [1] was 112%; in assay [10], 103%; in assay [3] it was 99.1%; in assay [4], 94.3%; in [5] it was 101%; in [6] it was 96.1%. The growth in assay [7] was 115%; in assay [9], 93.5%.
`CCOc1ccccc1/C=N/N1CCCCCC1`: the growth is 113% in assay [1]; 96.7% in [2]; 104% in assay [4]; 104% in assay [5]; 85.7% in [6]; 100% in assay [8]. Moreover, the growth in assay [9] is 97.7%.
On to `Cc1ccc(-c2c3c(N)nc(-c4cccnc4)nc3nc3c2c(C)nn3-c2ccccc2)cc1`, for which the growth in [1] is 61.6%; in assay [10], 82.8%; in assay [3], 65.8%; in assay [4] it was 94.6%; in [5] it was 40%; in assay [6], 83.6%. The growth was 74.8% in [7] and 93.6% in assay [9].
For `CC1CCCC(C(=O)O)C1C(=O)O` (stereo unspecified), the growth in [1] is 93.4%; in assay [2], 95.4%; in [3] it was 92.7%; in assay [4], 93.8%; in assay [5], 105%; in assay [6], 97.2%. Further, the growth in assay [7] is 95.8%; in assay [8] it was 99.3%; in assay [9], 77.6%.
Take `Cc1nn(-c2ccccc2)c2nc(Cl)c(C=O)c(-c3ccccc3)c12`: the growth in [1] is 114%; in assay [10], 98.2%; in assay [3] it was 48.1%; in assay [4], 113%; in assay [5], 114%; in [7] it was 78.6%. Also, the growth in assay [8] was 36.3%.
As for `O=C1/C(=C/c2ccc([N+](=O)[O-])s2)Oc2cc(Cl)ccc21`, the growth is -49.9% (active) in assay [1]; -2.52% (active) in assay [10]; -92% (active) in [3]; -26.8% (active) in [4]; -70.5% (active) in assay [5]; 52.8% in assay [6]. The growth was 102% in assay [7], -9.78% (active) in assay [8] and 2.92% (active) in assay [9].
Take `O=C(O)COc1c(Cl)cc([N+](=O)[O-])cc1Cl`: the growth in assay [1] is 101%; in assay [2] it was 102%; in [3], 94.2%; in assay [4] it was 99%; in assay [5], 106%; in [6] it was 99.9%. Besides, the growth in assay [7] was 97.5%; in [8], 92.5%; in [9], 80.6%.
As for `COc1cc(C2CC(c3ccc4c(c3)OCO4)=NN2c2ccccc2)cc(OC)c1OC` (stereo unspecified), the growth is 108% in assay [1]; 89.4% in [2]; 90.9% in assay [10]; 112% in assay [4]; 75.4% in [6]; 97.9% in assay [7]. Moreover, the values for the growth in assay [8] and in assay [9] were 80.8% and 82.3%, respectively.
On to `Cc1ccc(NC(=S)NNC(=S)Nc2ccc(C)cc2)cc1`, for which the growth in assay [1] is 66.1%; in [2] it was 92.7%; in assay [10], 68.1%; in [4] it was 86.7%; in [5], 77.1%; in assay [7], 73.4%. For the same compound, in assay [9], the growth was 45.3%.
As to `C#CC(C)(O)[C@@H]1C[C@H](CC(=O)O)C1(C)C` (stereo partly specified), the growth in [1] is 108%; in [10], 108%; in assay [3], 87.1%; in assay [4] it was 114%; in assay [5] it was 110%; in [6] it was 96%. The growth was 110% in assay [7] and 114% in assay [9].
For `COc1ccc(Nc2cnc3cc(NS(=O)(=O)c4ccc(C)cc4)ccc3n2)cc1`, the growth was 65.5% in assay [1]; 85.9% in assay [10]; 59.3% in assay [3]; 94.7% in assay [4]; 90.3% in [5]; 61.5% in assay [6]. In addition, the growth in [7] was 77.9%; in assay [8] it was 90%; in assay [9] it was 57.5%.
As to `O=C(CI)OCC(COC(=O)CI)OC(=O)CI`, the growth was 83.1% in assay [1]; 76.8% in [10]; -89.8% (active) in [3]; 78.9% in assay [4]; 11.2% in [5]; -17.6% (active) in assay [6]. In addition, the growth is 108% in assay [7] and 44.4% in assay [9].
For the compound `O=[N+]([O-])c1ccc(NCSc2ccc(Cl)cc2)cc1`, the growth in assay [1] is 98.5%; in assay [2], 97.3%; in [10], 86%; in [4] it was 105%; in assay [5], 92.8%; in [9], 61.7%.
`Cc1ccc(C(C)C)c(O)c1NC(=O)OC(C)C`: the growth in [1] was 96.6%; in [2], 92.3%; in assay [10], 91.9%; in [4] it was 116%; in assay [6], 121%; in assay [7], 91.5%. Moreover, the growth was 104% in assay [8] and 122% in assay [9].
For the compound `COc1ccc(-c2n[nH]nc2-c2cc(OC)c3c(c2OC)OCO3)cc1`, the growth in [1] was 1.83% (active); in [2] it was 48.3%; in assay [10], 33.5%; in assay [5] it was 54.9%; in [6] it was 27.2%; in assay [7], 14.9%. Besides, the figures for the growth in assay [8] and in assay [9] were 17.8% and 24.2%, respectively.
With `O=C1/C(=C/c2ccc3c(c2)OCO3)SC(=S)N1C1c2ccccc2Oc2ccccc21`, the growth in assay [1] was 115%; in assay [2] it was 96.8%; in [3], 74.2%; in [4] it was 101%; in [5], 91.2%; in assay [7], 101%. The growth in [8] is 86.7%; in [9], 96.5%.
For `CC(C)(O)CCl`, the growth is 153% in [1]; 106% in assay [10]; 107% in assay [3]; 111% in assay [4]; 108% in assay [5]; 103% in [6]. Besides, the growth in [7] was 106%; in [9] it was 107%.

The values are drawn from PubChem BioAssay (NCI).
